ChEMBL document CHEMBL2218924, “A broad activity screen in support of a chemogenomic map for kinase signalling research and drug discovery” (Biochem J, 2013)

Key:
[1] = biological target: Mast/stem cell growth factor receptor Kit (Homo sapiens) (UniProt P10721); conditions: at 1 µM
[2] = biological target: Mast/stem cell growth factor receptor Kit (Homo sapiens) (UniProt P10721); conditions: at 10 µM
[3] = biological target: Proto-oncogene tyrosine-protein kinase Src (Homo sapiens) (UniProt P12931); conditions: at 1 µM
[4] = biological target: Proto-oncogene tyrosine-protein kinase Src (Homo sapiens) (UniProt P12931); conditions: at 10 µM
[5] = biological target: Serine/threonine-protein kinase mTOR (Homo sapiens) (UniProt P42345); conditions: at 1 µM
[6] = biological target: Serine/threonine-protein kinase mTOR (Homo sapiens) (UniProt P42345); conditions: at 10 µM
[7] = biological target: Serine/threonine-protein kinase mTOR (Homo sapiens) (UniProt P42345); conditions: at 1 µM; remark: listed apart in the source
[8] = biological target: Serine/threonine-protein kinase mTOR (Homo sapiens) (UniProt P42345); conditions: at 10 µM; remark: listed apart in the source

Mast/stem cell growth factor receptor Kit (Homo sapiens), sequence (P10721 whole entry): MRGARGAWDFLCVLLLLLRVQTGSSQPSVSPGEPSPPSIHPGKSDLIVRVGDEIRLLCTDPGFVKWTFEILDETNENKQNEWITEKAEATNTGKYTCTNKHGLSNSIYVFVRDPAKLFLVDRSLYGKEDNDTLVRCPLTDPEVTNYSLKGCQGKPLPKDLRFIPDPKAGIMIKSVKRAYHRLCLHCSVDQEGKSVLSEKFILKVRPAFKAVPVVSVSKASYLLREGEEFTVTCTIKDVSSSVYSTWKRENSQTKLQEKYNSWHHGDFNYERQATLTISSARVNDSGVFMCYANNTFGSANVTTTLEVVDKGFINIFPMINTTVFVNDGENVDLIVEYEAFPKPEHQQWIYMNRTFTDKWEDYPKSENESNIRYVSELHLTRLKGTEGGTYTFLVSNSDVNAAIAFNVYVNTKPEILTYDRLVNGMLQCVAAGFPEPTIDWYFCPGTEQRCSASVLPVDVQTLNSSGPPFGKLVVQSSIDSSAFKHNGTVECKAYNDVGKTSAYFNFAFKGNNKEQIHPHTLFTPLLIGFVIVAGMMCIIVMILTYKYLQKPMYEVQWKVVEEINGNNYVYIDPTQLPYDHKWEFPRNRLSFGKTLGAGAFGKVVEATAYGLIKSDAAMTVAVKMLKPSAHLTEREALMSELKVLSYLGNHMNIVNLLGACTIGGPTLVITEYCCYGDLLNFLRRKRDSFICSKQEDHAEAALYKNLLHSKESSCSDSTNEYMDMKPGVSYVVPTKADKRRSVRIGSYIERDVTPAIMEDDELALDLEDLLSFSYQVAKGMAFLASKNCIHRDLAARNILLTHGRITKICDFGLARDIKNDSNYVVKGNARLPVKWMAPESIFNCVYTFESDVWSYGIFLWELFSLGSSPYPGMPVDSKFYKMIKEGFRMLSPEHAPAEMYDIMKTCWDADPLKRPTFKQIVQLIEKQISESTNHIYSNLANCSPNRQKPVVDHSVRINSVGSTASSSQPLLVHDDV
Proto-oncogene tyrosine-protein kinase Src (Homo sapiens), sequence (P12931 2-536 limits assumed): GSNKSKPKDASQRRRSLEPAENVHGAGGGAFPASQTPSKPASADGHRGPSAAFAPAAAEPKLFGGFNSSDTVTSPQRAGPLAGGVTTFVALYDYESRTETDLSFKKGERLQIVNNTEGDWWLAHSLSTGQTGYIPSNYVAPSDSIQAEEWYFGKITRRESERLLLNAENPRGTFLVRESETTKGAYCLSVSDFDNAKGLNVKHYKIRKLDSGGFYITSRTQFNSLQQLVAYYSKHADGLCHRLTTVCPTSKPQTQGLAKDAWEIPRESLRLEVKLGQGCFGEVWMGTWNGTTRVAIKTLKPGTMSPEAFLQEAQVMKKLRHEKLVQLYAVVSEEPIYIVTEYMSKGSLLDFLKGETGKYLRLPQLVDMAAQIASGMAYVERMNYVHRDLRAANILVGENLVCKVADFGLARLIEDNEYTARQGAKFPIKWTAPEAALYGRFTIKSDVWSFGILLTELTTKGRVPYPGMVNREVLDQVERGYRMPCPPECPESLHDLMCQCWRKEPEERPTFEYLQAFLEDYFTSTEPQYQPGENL

| SMILES | residual activity [1] [%] | residual activity [2] [%] | residual activity [3] [%] | residual activity [4] [%] | residual activity [5] [%] | residual activity [6] [%] | residual activity [7] [%] | residual activity [8] [%] |
| --- | --- | --- | --- | --- | --- | --- | --- | --- |
| O=c1cc(-c2cccc3c2Sc2ccccc2S3)oc(N2CCOCC2)c1 | 99 | 102 | 89 | 92 | 98 | 74 | 89 | 60 |
| COc1ccc(C(=O)Nc2sc3c(c2C(N)=O)CCCC3)cc1OC | 85 | 87 | 76 | 104 | 101 | 104 | 95 | 88 |
| CNc1cc2c(Nc3cccc(Br)c3)ncnc2cn1 | 110 | 106 | 86 | 78 | 105 | 104 | 100 | 107 |
| CC[n+]1c(/C=C/N(C)c2ccccc2)n(-c2ccccc2)c2ccc(-c3nc4ccccc4s3)cc21 | 123 | 106 | 85 | 128 | 85 | 86 | 84 | 79 |
| Cn1cc(/C=C2\C(=O)Nc3ccc(S(N)(=O)=O)cc32)c2ccccc21 | 69 | 17 | 49 | 25 | 106 | 99 | 104 | 102 |
| COc1cc2ncnc(N3CCN(C(=O)Nc4ccc(Oc5ccccc5)cc4)CC3)c2cc1OC | 37 | 7 | 95 | 97 | 107 | 102 | 98 | 99 |
| N#CCCc1ccc2c(c1)-c1[nH]c3ccc([N+](=O)[O-])cc3c1CC(=O)N2 |  |  | 46 | 13 | 116 |  |  |  |
| c1ccc2c(-c3ccncc3)c[nH]c2c1 | 110 | 98 | 80 | 101 | 109 | 107 | 75 | 110 |
| COc1ccc(S(=O)(=O)N(CCO)c2ccccc2CN(C)C/C=C/c2ccc(Cl)cc2)cc1 | 115 | 100 | 116 | 90 | 109 | 96 | 97 | 101 |
| CCOc1cc2ncnc(Nc3cccc(Br)c3)c2cc1OCC | 108 | 101 | 53 | 14 | 110 | 106 | 94 | 100 |
| CC#CC(=O)Nc1cc2c(Nc3ccc(F)c(Cl)c3)ncnc2cn1 | 111 | 100 | 89 | 92 | 108 | 100 | 113 | 92 |
| O=C1Nc2ccccc2/C1=C1/Nc2ccccc2/C1=N\OCCC(O)CO (centres undefined) | 10 | 1 | 20 | -2 | 113 | 96 | 112 | 110 |
| O=C1c2ccccc2-[n+]2ccc3c([nH]c4ccccc43)c21 | 106 | 97 | 111 | 91 | 103 | 103 | 116 | 101 |
| Cc1nc2cc3nc(-c4cccs4)cnc3cc2n1C | 80 | 13 | 78 | 86 | 105 | 107 | 80 | 84 |
| Cc1ccc(NC2=CC(=O)c3sc(C)nc3C2=O)cc1 | 101 | 107 |  | 87 | 96 | 99 | 100 | 86 |
| Ic1cccc(CSc2nnc(-c3ccncc3)o2)c1 | 97 | 102 | 113 | 83 | 108 | 102 | 108 | 109 |
| Nc1ccc2ncnc(NCCc3ccc(Oc4ccccc4)cc3)c2c1 | 114 | 95 | 110 | 95 |  | 96 | 112 | 63 |
